Only some compounds are listed: those with a hit (about 1.7% of all), similar ones and a draw of the others.
GLP1R ag = qHTS of GLP-1 Receptor Agonists; Glucagon-like peptide 1 receptor (Homo sapiens), P43220; HEK293 GLP-1R CRE-luciferase, luminescence, 4-6 h; cells express a hypersensitive GLP-1R form; Potency, µM (top dose mostly 45.6 µM), without a hit: at the top dose activation, hits mostly activators; hit rate 0.007% among 380,000; AID 624172, 2012; also: potency is read from the fitted curve at half-maximal effect; % of control where 0% means no effect
Target sequence (P43220 whole entry, looked up): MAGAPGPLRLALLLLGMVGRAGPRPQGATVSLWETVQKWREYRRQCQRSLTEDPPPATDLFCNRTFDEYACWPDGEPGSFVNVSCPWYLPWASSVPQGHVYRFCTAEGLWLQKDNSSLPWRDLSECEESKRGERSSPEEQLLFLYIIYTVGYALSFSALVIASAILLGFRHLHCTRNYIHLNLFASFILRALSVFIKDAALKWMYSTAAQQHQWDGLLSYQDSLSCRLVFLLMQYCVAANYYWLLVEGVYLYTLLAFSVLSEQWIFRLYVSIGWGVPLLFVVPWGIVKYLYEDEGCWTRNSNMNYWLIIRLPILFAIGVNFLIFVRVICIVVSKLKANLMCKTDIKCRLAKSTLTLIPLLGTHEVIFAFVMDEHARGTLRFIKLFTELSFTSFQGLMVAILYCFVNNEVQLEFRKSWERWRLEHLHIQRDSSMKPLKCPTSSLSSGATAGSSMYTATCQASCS
GLP1R cytotox = qHTS of GLP-1 Receptor Inverse Agonists: Cytotox Screen; HEK293 cAMP-luciferase reporter cells, luminescence, 24 h; Potency, µM (series often up to 38.3 µM), without a hit: at the highest dose activity change, negative = inhibition, hits mostly inhibitors; hit rate 0.13% among 410,000;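 also: loss of luciferase light is scored as toxicity; potency is read from the fitted curve at half-maximal effect; % is scaled to controls: 0 for no effect and ±100 for the full control effect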
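Quantitative HTS format, 1536 wells, 200 cells/uL seeded. Compounds: 23 nL, 24 h, 37 °C. Detection: luciferase reagent, luminescence at 12 min RT; decreased signal taken as cytotoxic.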
mIDH1 inhibitor = qHTS for Inhibitors of mutant isocitrate dehydrogenase 1 (IDH1): qHTS | IDH1-R132H enzyme, NADPH consumption, diaphorase/resazurin fluorescence | Potency, µM (series often up to 76.6 µM), for the others: at the top dose activity change, negative = inhibition, most hits filed as inhibitors | hit rate 0.093% among 390,000; also: potency is read from the fitted curve at half-maximal effect; % is scaled to controls: 0 for no effect and ±100 for the full control effect; nearly all actives have a fitted effect of over 65% in size
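IDH1-R132H (0.5 ug/mL dispensed) in pH 7.5 Tris buffer was preincubated 30 min with compound, then given a substrate mix of 0.016 mM NADPH and 2 mM alpha-KG for 80 min at room temperature; remaining NADPH was read by diaphorase/resazurin fluorescence.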
LDHA block = qHTS assay for inhibitors of human lactate dehydrogenase; purified LDHA, NADH/diaphorase-resazurin fluorescence; active compounds read low; activity change, % (values are at about 110 or 230 µM); hit rate 0.15% among 480,000; L-lactate dehydrogenase A chain (Homo sapiens), P00338; in the data active = activity change below about -30%; inconclusive = mostly about -25% to -30%;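 also: plate controls were DMSO wells for no effect and wells without enzyme for full effect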
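Enzyme activity of human lactate dehydrogenase 5 (2 nM; 0.06 mM NADH, 0.2 mM pyruvate, 5 min, RT) is measured via a resazurin/diaphorase fluorescence readout of residual NADH.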
PTHR1 ag = qHTS for PTHR1 Agonists: Primary Screen; Parathyroid hormone/parathyroid hormone-related peptide receptor (Homo sapiens), Q03431; HEK293 GP2 PTHR1 cells, GloSensor cAMP luminescence, 1 h; Potency, µM (top dose mostly 115 µM), for the others: at the highest dose activation, most hits filed as activators; hit rate 0.075% among 410,000; AID 743266, 2014; also: potency is read from the fitted curve at half-maximal effect; nearly all actives have a fitted effect of over 55% in size
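HEK-293-derived GP2 cells expressing PTHR1 and a GloSensor cAMP reporter, 3,000/well, plated overnight, given luciferin plus IBMX (each 0.5 mM as added) for 1 h at 37 °C, then compound for 1 h at 37 °C. Luminescence was read after 15 min at room temperature.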
GLP-1R inv ag = qHTS of GLP-1 Receptor Inverse Agonists (Inhibition Mode); Glucagon-like peptide 1 receptor (Homo sapiens), P43220; HEK293 GLP-1R CRE-luciferase, luminescence, 24 h; GLP-1R form is constitutively active; Potency, µM (titrated, usually from 38.3 µM), without a hit: at the highest dose activity change, negative = inhibition, usual class: inhibitors; hit rate 1.6% among 410,000; AID 624417, 2012; also: potency is read from the fitted curve at half-maximal effect; % is scaled to controls: 0 for no effect and ±100 for the full control effect; nearly all actives have a fitted effect of over 55% in size
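Luminescence readout: a drop in cAMP-driven luciferase signal flags inverse agonism at a constitutively active GLP-1R stably expressed in HEK293. Compound exposure lasted 24 hr at 37 deg C, 5% CO2.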
The depositor's hits bear a star; [ ] = remark or other dose. Unless noted, calls follow the shape of the dose curve; as a rule, active = well fitted curve in the direction sought with a large enough effect; inconclusive = small, poorly fitted or top-dose-only effect, or another doubt; inactive = no such curve, though single readings can be large; an effect the other way counts as inactive or inconclusive.

Results for O=C(NC(=S)Nc1ccc(-c2ccccc2)cc1)c1ccccc1 ?
GLP1R ag: 2%; GLP1R cytotox: inconclusive; mIDH1 inhibitor: -1%; LDHA block: -4; PTHR1 ag: -29%; GLP-1R inv ag: inconclusive

Results for CC1CCN(c2ccc(NC(=O)c3cccc(Cl)c3)cc2C(=O)O)CC1 ?
GLP1R cytotox: 2%; mIDH1 inhibitor: 0%; LDHA block: -3; PTHR1 ag: -6%; GLP-1R inv ag: 16%

What do the screens show for `CC(C)(C)OC(=O)N(Cc1ccccc1)Cc1cccc(OCc2cccc(NC(=O)C3CC3)c2)c1`?
GLP1R ag: 0%; GLP1R cytotox: 12%; mIDH1 inhibitor: 0%[38.3 µM]; LDHA block: -1; PTHR1 ag: -24%; GLP-1R inv ag: 10µM*

Results for COC(=O)CCNC(=O)c1ccc(C#N)cc1 ?
LDHA block: 0

What do the screens show for `Cc1cc2oc(=O)cc(CSc3cccc(C(F)(F)F)c3)c2cc1C(C)C`?
LDHA block: 13

What do the screens show for `O=C(OCc1ccccc1)N1CCC2CC1c1cc(-c3ccc(F)cc3)ccc12` (stereo unspecified)?
GLP1R ag: 16%; GLP1R cytotox: 18%; mIDH1 inhibitor: -1%[38.3 µM]; LDHA block: -1; PTHR1 ag: -31%; GLP-1R inv ag: inconclusive

How did CCOC(=O)C1(CCc2ccccc2)CCN(Cc2nccn2CC)CC1 do in these assays?
GLP1R ag: 7%; GLP1R cytotox: 8.9µM*; mIDH1 inhibitor: 2%; LDHA block: 0; PTHR1 ag: -1%; GLP-1R inv ag: inconclusive

How did Cc1ccc(N(C)C(CNS(=O)(=O)c2ccccc2)c2ccccc2)cc1 (stereo unspecified) do in these assays?
GLP1R cytotox: 2%; LDHA block: -1; PTHR1 ag: -22%; GLP-1R inv ag: 10µM*

What do the screens show for `CC(O)CSc1nc2c(c(=O)n(C)c(=O)n2C)n1Cc1ccccc1Cl` (stereo unspecified)?
LDHA block: 5

What do the screens show for `CCOC(=O)c1nn(-c2cccc(OC)c2)c(-c2ccccc2)c1C(=O)c1ccccc1`?
GLP1R ag: 7%; GLP1R cytotox: -3%; mIDH1 inhibitor: 5%; LDHA block: -3; PTHR1 ag: inactive; GLP-1R inv ag: 5.6µM*

How did CCCOc1ccc(C2C(=O)N(C3CCCCCC3)CC(=O)N2Cc2ccc(OC)cc2)cc1OC (stereo unspecified) do in these assays?
GLP1R cytotox: 7%; mIDH1 inhibitor: 19%; LDHA block: -11; PTHR1 ag: inactive; GLP-1R inv ag: 11%

How did CC(C)c1nnc2sc(-c3c[nH]c4ccccc34)nn12 do in these assays?
LDHA block: 9

How did Cc1ccc(C)c(S(=O)(=O)/N=C2\C=C(NS(=O)(=O)c3ccccc3)C(=O)c3ccccc32)c1 do in these assays?
GLP1R ag: -2%; GLP1R cytotox: -26%; mIDH1 inhibitor: 21%; LDHA block: 8; PTHR1 ag: -24%; GLP-1R inv ag: 6%

Results for COc1ccc(CNC(=O)c2ccc(Cl)c(S(=O)(=O)N3CCCCCC3)c2)cc1 ?
GLP1R ag: 6%; GLP1R cytotox: 0%; mIDH1 inhibitor: 0%; LDHA block: -19; PTHR1 ag: -33%; GLP-1R inv ag: 10µM*

Results for CCOC(=O)c1cnc(-n2nc(C)cc2C)nc1NC1CCCC1 ?
GLP1R ag: 17%; GLP1R cytotox: inconclusive; mIDH1 inhibitor: 6%; LDHA block: 2; PTHR1 ag: -27%; GLP-1R inv ag: 2.5µM*

What do the screens show for `COc1ccc(C2NC(=O)c3n[nH]c(C)c32)c(OC)c1` (stereo unspecified)?
GLP1R ag: 3%; GLP1R cytotox: 2%; mIDH1 inhibitor: -3%; LDHA block: -9; PTHR1 ag: -2%; GLP-1R inv ag: 52%

Compound activity as filed in PubChem BioAssay.
